Drawing on PubChem BioAssay (NCATS), this text covers Potency for 31 compounds.

Records with an inconclusive call do not appear. Entries that show only a call come without a potency. Activity calls are given as the source filed them. Calls come from the whole dose curve; as a rule, active = well fitted cell-killing curve with a large enough effect; inconclusive = small, poorly fitted or top-dose-only effect, or effect the other way; inactive = flat fitted curve, though single readings scatter.
Potency is the fitted concentration of half-maximal effect.

The assay in a line: qHTS for Inhibitors of Ubiquitin-specific Protease USP2a Using CHOP2 as the Reporter: Cytotox Assay (AID 652170). Note: nearly all actives have a fitted effect of over 70% in size. Conditions: HCT116 viability, CellTiter-Glo luminescence, 72 h; series mostly up to 46.1 µM. In outline: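 HCT116 human colon cancer cells, 600 per well in DMEM with 10% FBS, exposed to compounds for 72 hr at 37 deg C. ATP measured by CellTiter-Glo luminescence, normalized to DMSO cells and no-cell background.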
On the technique in general: In qHTS, concentration-response curves come from the screen itself.
`Cc1ccc(S(=O)(=O)Nc2ccccc2C(=O)Nc2nc(-c3ccccc3)co2)cc1`: the Potency is 5.9 µM (active).

As for `COc1cc(C(=O)Nc2nc(-c3ccccc3)cs2)ccc1NS(=O)(=O)c1ccc(C)cc1`, the Potency result was “inactive”.

Regarding `Cc1ccc(S(=O)(=O)Nc2cc(C(=O)Nc3nc(-c4ccccc4)cs3)ccn2)cc1`, the Potency entry was “inactive”.

As for `Cc1ccc(C(=O)[C@H]2CC[C@@H](C(=O)Nc3ccc(S(=O)(=O)Nc4nccs4)cc3)C2)cc1C`, the Potency entry was “inactive”.

`Cc1ccc(-c2cc(C(=O)NCc3ccccc3)c3ccccc3n2)cc1C`: the Potency result was “inactive”.

Consider `Cc1ccc(-c2cc(C(=O)Nc3ccc(-n4cncn4)cc3)c3ccccc3n2)cc1C`, for which the Potency result is “inactive”.

As to `Cc1ccc(S(=O)(=O)Nc2cncc(C(=O)Nc3nc(-c4ccccc4)cs3)c2)cc1`, the Potency result is “inactive”.

For the compound `Cc1ccc(-c2cc(C(=O)Nc3ccc(S(N)(=O)=O)cc3)c3ccccc3n2)cc1C`, the Potency entry is “inactive”.

For the compound `COc1cc(Cl)ccc1C(=O)Nc1nc(-c2ccccc2)cs1`, the Potency entry was “inactive”.

As for `Cc1ccc(S(=O)(=O)Nc2ccc(F)cc2C(=O)Nc2nc(-c3ccccc3)cs2)cc1`, the Potency was 14.8 µM (active).

For the compound `Cc1ccc(S(=O)(=O)Nc2ccccc2C(=O)Nc2ccc(-c3ccccc3)nc2)cc1`, the Potency is 20.9 µM (active).

Consider `COc1ccc(Cl)cc1C(=O)Nc1nc(-c2ccccc2)cs1`, for which the Potency entry was “inactive”.

For `COc1c(NS(=O)(=O)c2ccc(C)cc2)cccc1C(=O)Nc1nc(-c2ccccc2)cs1`, the Potency is 1.48 µM (active).

Regarding `Cc1ccc(-c2cc(C(=O)Nc3ccccc3C)c3ccccc3n2)cc1C`, the Potency result was “inactive”.

In the case of `O=C(Nc1ccc(S(=O)(=O)Nc2nccs2)cc1)[C@@H]1CC[C@H](C(=O)c2ccccc2)C1`, the Potency entry is “inactive”.

Consider `COc1ccc(NS(=O)(=O)c2ccc(C)cc2)cc1C(=O)Nc1nc(-c2ccccc2)cs1`, for which the Potency result is “inactive”.

For the compound `CC(C)Oc1ccccc1C(=O)Nc1nc(-c2ccccc2)cs1`, the Potency entry was “inactive”.

On to `Cc1ccc(S(=O)(=O)N(C)c2ccccc2C(=O)Nc2nc(-c3ccccc3)cs2)cc1`, for which the Potency result was “inactive”.

Take `COc1ccccc1C(=O)Nc1nc(-c2ccccc2)cs1`: the Potency entry was “inactive”.

Turning to `Cc1ccc(S(=O)(=O)Nc2ccc(C(=O)Nc3nc(-c4ccccc4)cs3)c(Cl)c2)cc1`, the Potency was 14.8 µM (active).

Regarding `CC(C)(C)C1CCC(C(=O)Nc2ccc(S(=O)(=O)Nc3nccs3)cc2)CC1` (stereo unspecified), the Potency result was “inactive”.

Turning to `COc1cccc(NS(=O)(=O)c2ccc(C)cc2)c1C(=O)Nc1nc(-c2ccccc2)cs1`, the Potency result was “inactive”.

In the case of `Cc1ccc(-c2cc(C(=O)Nc3ccc(S(=O)(=O)Nc4ccc(C#N)cc4)cc3)c3ccccc3n2)cc1C`, the Potency result was “inactive”.

As for `Cc1ccc(S(=O)(=O)Nc2ccccc2C(=O)Nc2ncc(-c3ccccc3)s2)cc1`, the Potency is 18.7 µM (active).

Take `Cc1ccc(S(=O)(=O)Nc2ccccc2C(=O)Nc2ccc(-c3ccccc3)cc2)cc1`: the Potency was 13.2 µM (active).

Regarding `COC(=O)c1ccccc1C(=O)Nc1nc(-c2ccccc2)cs1`, the Potency result is “inactive”.

`O=C(Nc1ccc(S(=O)(=O)Nc2nccs2)cc1)C1CCC2(CCC2)CC1`: the Potency entry is “inactive”.

Regarding `Cc1ccc(-c2cc(C(=O)Nc3ccc(S(=O)(=O)N(C)C)cc3)c3ccccc3n2)cc1C`, the Potency entry was “inactive”.

`Cc1ccc(S(=O)(=O)n2cc(C(=O)Nc3nc(-c4ccccc4)cs3)c3ccccc32)cc1`: the Potency result is “inactive”.

For `Cc1ccc(S(=O)(=O)Nc2cc(C(=O)Nc3nc(-c4ccccc4)cs3)ccc2Cl)cc1`, the Potency entry is “inactive”.

Take `Cc1ccc(-c2cc(C(=O)Nc3ccn[nH]3)c3ccccc3n2)cc1C`: the Potency result was “inactive”.
